“And” between values parts separate entries of the source, which are not always exact repeats. Identical values can stand only once. For some of these results: Measured potencies and affinities stand elsewhere. The source made the active and inactive calls. Unless noted, no rule for the calls is given here.

Experiment [1] is described as follows: polyglutamine-triggered caspase-3 activation inhibitors, cell-based (AID 1583). The note with it: polyglutamine-induced caspase-3 activation, cell assay; stronger effect = higher value;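 tested at 10 µM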.
A short description of experiment [2]: suppressors of polyQ aggregation in yeast, 75Q-TubU reporter (AID 1593). To be noted: Yeast 75Q polyglutamine aggregation reporter.
Experiment [3] is described as follows: rescue of polyQ-huntingtin neuronal dysfunction in worms, whole organism, C. elegans mechanosensory neurons, N-terminal huntingtin (AID 1599). To be noted: touch response, stronger effect = higher value.
The nature of experiment [4]: inhibitors of mitochondrial cytochrome c release, biochemical, purified mitochondria (AID 1603).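 Also: mouse liver mitochondria challenged with calcium chloride; signal normalized to the plate average as 100%.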 The note with it: stronger effect = lower value.
A short description of experiment [5]: inhibitors of polyQ protein aggregation (AID 1604). To be noted: polyglutamine-induced protein aggregation inhibition assay; stronger effect = higher value; tested at 2.5 µM.
A short description of experiment [6]: enhancers of glutamate uptake in motor neurons, MN-1 cell line (AID 1612).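 Also: tested at 1 µM final; 0% = mean of DMSO vehicle wells on each plate; positive means more glutamate uptake than control and negative means less.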 The note with it: MN-1 motor neuron cells, stronger effect = higher value.
Experiment [7] in a line: suppressors of polyglutamine aggregation in yeast, 75Q-TubH (AID 1616). To be noted: S. cerevisiae 75Q-TubH polyglutamine aggregation suppression; stronger effect = higher value.
Experiment [8] is described as follows: hESC survival regulators, cell-based (AID 493140).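 Also: cells exposed to compounds for four days before counting.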 To be noted: human embryonic stem cell survival screen; stronger effect = higher value.
The nature of experiment [9]: Cy5 fluorescence interference with SSB-bound oligo, artefact control for HCV NS3 helicase inhibitor project, biochemical, NIH Clinical Collection, E. coli SSB (AID 743268).
The test system of experiment [10] is Hepatitis C virus NS3 helicase. The experiment can be described thus: HCV NS3 helicase inhibitors, primary screen, biochemical, fluorescence polarization, NIH Clinical Collection (AID 743270). The note with it: NS3 helicase binding to Cy5-dT15 DNA, stronger effect = higher value, concentration not given here. On the technique in general: In fluorescence polarisation assays a small probe gives low polarisation when free and higher when bound to something large.

Experiment [11] deals with Single-stranded DNA-binding protein (Escherichia coli (strain K12)) (UniProt P0AGE0). The experiment in a line: E. coli SSB displacement from DNA, counter-screen for HCV NS3 helicase inhibitor project, biochemical, fluorescence polarization, NIH Clinical Collection (AID 743271; in the data active = inhibition above about 28%). To be noted: stronger effect = higher value, concentration not given here. (The purpose of a counterscreen is to sort out artefacts and off-target activity.)

Experiment [12] can be described thus: fluorescence interference in NS3h assay format, artefact control for HCV NS3 helicase inhibitor project, biochemical, NIH Clinical Collection (AID 743272).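 Also: HCV NS3 helicase with a Cy5 labelled single stranded DNA probe.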 The note with it: fluorescence interference counterscreen, stronger effect = lower value.
The nature of experiment [13]: modulation of C. elegans fzo-1 (AID 1259413).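 Also: fzo-1 mutant C. elegans worms in liquid wells.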 To be noted: C. elegans fzo-1 modulator screen, mean read-out; stronger effect = higher value.
The nature of experiment [14]: viability rescue of complex I mutant cybrids, primary screen, cell-based, galactose medium, ATP luminescence (AID 1645843;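 active = z-score of at least 1.8 in each of two replicates, scored against plate mean and spread of sample wells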;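 also: positive z means more ATP and so rescue of galactose-driven cybrid death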). To be noted: complex I mutant cybrid cells, 72 h, stronger effect = higher value.
In experiment [15] the test system is F380Y/beta1. The experiment in a line: modulators of BK channel variants, profiling panel, selectivity assay, cell-based, U2OS BacMam, thallium flux, beta subunits (AID 1259406;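 active = thallium flux through the channel raised or lowered by more than 3 SD from vehicle-only wells, actives on both sides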;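 also: initial slope of Thallos dye fluorescence rise after thallium is added; log ratio against the mean of 0.3% DMSO vehicle wells on the same plate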). To be noted: at 30 µM.
Experiment [16] has as its system F380Y/beta4. Described as above. The note with it: at 30 µM.
The test system of experiment [17] is R275C/beta4. The description is as above. To be noted: at 30 µM.
The subject of experiment [18] is R275C/Slo1WT/beta2. The description is as above. The note with it: at 30 µM.
A short description of experiment [19]: liver-stage malaria parasite growth inhibition, primary screen, cell-based, HepG2, luciferase luminescence, HepG2 viability (AID 624349; in the data active = parasite load remaining mostly below about 12%, no sharp cut-off; inactive = mostly above about 10%;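 also: 100% = mean of DMSO negative control wells on the same plate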). The note with it: P. berghei liver stage in HepG2, luciferase luminescence, concentration not given here; parasite load remaining: stronger effect = lower value; viability: measured here: HepG2 viability without parasites.

Broadly, the inhibition is the change of the read-out against control, counted positive when it falls. On to `Cc1cccc(Nc2ccccc2C(=O)O)c1C`, for which the values for the inhibition in [1], in experiment [10] and in [11] were 14.9%, -5% (inactive) and 1.05% (inactive), respectively. For the same compound, the score in experiment [2] is 0.19. This compound also yielded a rescue above control in experiment [3] of 14.6. For the same compound, the cytochrome c release ratio in experiment [4] came out at 1. In addition, in experiment [5], the inhibition of aggregation is 32.9%. The glutamate uptake change in [6] is -12.3%. Besides, the aggregation suppression score in experiment [7] came to 0.495. The survival in [8] is 12.2 (inactive). The fluorescence ratio in [9] was 1 (inactive); in experiment [12] it was 0.91 (inactive). Further, the mean signal in [13] was 235 (inactive). Moreover, the z-score in experiment [14] was 0.385 (inactive) and 1.06 (inactive). Further, the log fold change Tl+ flux in [15] was 0.147 (active); in [16], 0.146 (active); in experiment [17], 0.0837 (inactive); in experiment [18], 0.00462 (inactive).
A word on the viability: it is a read-out of living cells in per cent, often relative to untreated cells. Consider `C[C@H](CCC(=O)O)[C@H]1CC[C@H]2[C@@H]3C(=O)C[C@@H]4CC(=O)CC[C@]4(C)[C@H]3CC(=O)[C@]12C`, for which the parasite load remaining in experiment [19] is 41.4% (inactive) and 59.6% (inactive). Moreover, the viability in [19] was 47.4% and 73.1%. The fluorescence ratio in experiment [9] was 0.97 (inactive); in experiment [12], 0.9 (inactive). Further, the inhibition in experiment [10] is 3.28% (inactive); in experiment [11], 2.76% (inactive). Moreover, the mean signal in experiment [13] is 247 (inactive). The log fold change Tl+ flux in [15] was -0.0273 (inactive); in experiment [16] it was -0.0104 (inactive); in experiment [17] it was 0.0134 (inactive); in experiment [18] it was -0.0176 (inactive).
In the case of `CCCN(CCC)S(=O)(=O)c1ccc(C(=O)O)cc1`, the inhibition in experiment [1] was 2.2%; in experiment [10], -3.18% (inactive); in [11] it was -0.48% (inactive). The same compound displayed a score in [2] of 0.68. The rescue above control in experiment [3] was determined as 9.13. In experiment [4], the cytochrome c release ratio is 1.07. The inhibition of aggregation in experiment [5] is 52.4%. In addition, the glutamate uptake change in [6] is -14.7%. This compound returned an aggregation suppression score in experiment [7] of 0.579. The survival in [8] is 6.25 (inactive). Also, the fluorescence ratio was 1.02 (inactive) in experiment [9] and 0.94 (inactive) in experiment [12]. For the same compound, the mean signal in experiment [13] was 252 (inactive). For the same compound, the z-score in experiment [14] is 0.145 (inactive). For the same compound, the log fold change Tl+ flux was -0.02 (inactive) in experiment [15], -0.0299 (inactive) in experiment [16], -0.0261 (inactive) in experiment [17] and 0.0366 (inactive) in [18].
`CC[C@H](C)C(=O)O[C@H]1C[C@H](O)C=C2C=C[C@H](C)[C@H](CC[C@@H](O)C[C@@H](O)CC(=O)O)[C@H]21`: the parasite load remaining in experiment [19] was 98.4% (inactive). In addition, in experiment [19], the viability came out at 77.5%. Moreover, the fluorescence ratio was 1.01 (inactive) in experiment [9] and 1 (inactive) in experiment [12]. For the same compound, the inhibition in experiment [10] was -3.56% (inactive); in experiment [11], -3.18% (inactive). The mean signal in experiment [13] is 245 (inactive). Also, in [14], the z-score was 0.175 (inactive). In addition, the log fold change Tl+ flux in experiment [15] was -0.03 (inactive); in [16], 0.0119 (inactive); in experiment [17] it was -0.0312 (inactive); in [18] it was -0.0454 (inactive).
For the compound `CC(COc1ccccc1)NC(C)C(O)c1ccc(O)cc1` (centres undefined), the survival in [8] was 10.8 (inactive). In experiment [19], the parasite load remaining is 51.4% (inactive) and 31.5% (inactive) and 101% (inactive). Besides, in experiment [19], the viability was 103% and 49.4% and 92.3%. Moreover, the values for the fluorescence ratio in experiment [9] and in experiment [12] were 1 (inactive) and 0.91 (inactive), respectively. The results for the inhibition in [10] and in experiment [11] were -4.09% (inactive) and 1.81% (inactive), respectively. The mean signal in [13] is 247 (inactive). In addition, in experiment [14], the z-score was 0.74 (inactive). The log fold change Tl+ flux is 0.0456 (inactive) in [15], 0.0762 (inactive) in experiment [16], 0.0625 (inactive) in experiment [17] and 0.0192 (inactive) in [18].
As to `C[C@]12CCC(=O)C=C1CC[C@@H]1[C@@H]2C(=O)C[C@@]2(C)[C@H]1CC[C@]2(O)C(=O)CO`, the survival in experiment [8] is 29.6 (inactive). Also, the parasite load remaining in experiment [19] is 29.2% (inactive) and 101% (inactive) and 66.2% (inactive). In addition, the viability in experiment [19] was 48% and 86.7% and 71%. In addition, the fluorescence ratio in experiment [9] and in experiment [12] was 0.97 (inactive) in each case. For the same compound, the inhibition in experiment [10] is -1.97% (inactive); in [11] it was 2.76% (inactive). Moreover, in [13], the mean signal was 220 (inactive). For the same compound, the z-score in experiment [14] is 0.195 (inactive). The log fold change Tl+ flux was -0.034 (inactive) in [15], -0.00179 (inactive) in experiment [16], 0.0193 (inactive) in experiment [17] and 0.0155 (inactive) in experiment [18].
For the compound `CN(C)CC/C=C1\c2ccccc2COc2ccccc21`, in [8], the survival was 18.8 (inactive). Besides, the parasite load remaining in experiment [19] is 66.1% (inactive) and 36% (inactive) and 100% (inactive). Moreover, the viability in [19] was 121% and 46.9% and 88.3%. Moreover, the fluorescence ratio in experiment [9] was 0.98 (inactive); in [12], 0.9 (inactive). For the same compound, the inhibition in experiment [10] was -1.36% (inactive); in [11] it was 4.1% (inactive). In addition, the mean signal in [13] was 222 (inactive). Moreover, in experiment [14], the z-score was -0.51 (inactive) and -1.11 (inactive). In addition, the log fold change Tl+ flux in experiment [15] is 0.078 (inactive); in experiment [16] it was 0.0925 (inactive); in experiment [17], 0.0396 (inactive); in experiment [18], -0.0225 (inactive).
As to `CC(C)C1CCC(C(=O)N[C@H](Cc2ccccc2)C(=O)O)CC1` (some centres undefined), the parasite load remaining in [19] is 83.5% (inactive) and 55.1% (inactive). The viability in [19] is 68.8% and 167%. Further, the fluorescence ratio is 1.01 (inactive) in experiment [9] and 0.74 (active) in experiment [12]. Moreover, the figures for the inhibition in experiment [10] and in [11] were -0.4% (inactive) and 2.98% (inactive), respectively. Further, in experiment [13], the mean signal was 221 (inactive). For the same compound, in experiment [14], the z-score was -0.11 (inactive). In addition, the log fold change Tl+ flux is 0.0965 (inactive) in [15], 0.075 (inactive) in [16], 0.0835 (active) in [17] and 0.0201 (inactive) in experiment [18].
In the case of `CC(C)Oc1ccc2c(=O)c(-c3ccccc3)coc2c1`, in experiment [19], the parasite load remaining is 170% (inactive). In experiment [19], the viability turned out to be 63.7%. Also, the fluorescence ratio is 1.05 (inactive) in experiment [9] and 1.04 (inactive) in experiment [12]. For the same compound, the inhibition in [10] is 3.56% (inactive); in experiment [11], 5.29% (inactive). Besides, the mean signal in experiment [13] is 191 (inactive). In [14], the z-score is -0.74 (inactive). For the same compound, the log fold change Tl+ flux in experiment [15] is -0.0734 (inactive); in experiment [16], -0.0682 (inactive); in [17] it was -0.0145 (inactive); in [18] it was 0.013 (inactive).
With `CN[C@@H]1[C@H](O)[C@H](NC)[C@H]2O[C@@]3(O)C(=O)C[C@@H](C)O[C@H]3O[C@@H]2[C@H]1O`, the inhibition in experiment [1] was 16.9%; in experiment [10], -5% (inactive); in [11], -4.29% (inactive). Further, the score in experiment [2] amounted to 1.49. In [3], this compound yielded a rescue above control of 0.75. For the same compound, the cytochrome c release ratio in experiment [4] stood at 0.85. The inhibition of aggregation in [5] was determined as 14.3%. For the same compound, in [6], the glutamate uptake change was -0.34%. In [7], the aggregation suppression score turned out to be 1.46. In addition, the survival in experiment [8] was 3.25 (inactive). Further, the fluorescence ratio was 1.06 (inactive) in experiment [9] and 1.01 (inactive) in experiment [12]. Further, in experiment [14], the z-score was 0.84 (inactive) and 1 (inactive). Moreover, the log fold change Tl+ flux in experiment [15] is 0.00447 (inactive); in experiment [16] it was 0.0229 (inactive); in [17], 0.0437 (inactive); in [18], -0.0137 (inactive).

The values are drawn from PubChem BioAssay.
